{"source": "PubChem BioAssay (NCI)", "note": "“And” between values parts separate entries of the source, which are not always exact repeats. Equal values may be shown once. This is part of a sample that, as a whole, favours compounds with a hit. Of some 79,000 tested, about 15% had one in any assay. More than one record can exist for a structure, and the calls need not agree. The source made the active and inactive calls. Cut-off read from the data, not from the text of the source: active = growth inhibition above about 70%; inactive = the rest.", "data": [{"assay": "NCI Yeast Anticancer Drug Screen. Data for the bub3 strain (AID 167)", "settings": "S. cerevisiae bub3 mutant strain, at 5.0 µM (retest, dose inferred, filed as 0.5), stronger effect = higher value", "experimental": "(§1) Growth inhibition of yeast strains with defined genetic alterations is measured as a screen for potential anti-cancer activity. Selected strains with alterations in DNA damage repair or cell cycle control were exposed to compounds and growth inhibition was measured relative to vehicle treated controls. The strain used in this assay is bub3", "values": [{"smiles": "CN(C)[PH+](N(C)C)N(C)C.CN(C)[PH+](N(C)C)N(C)C.[C-]#[O+].[C-]#[O+].[C-]#[O+].[C-]#[O+].[C-]#[O+].[C-]#[O+].[Co].[Co].[Hg]", "growth inhibition": "2% (inactive)"}, {"smiles": "CC1CC[N-]C(C)C1.CN(C)C=O.[Cl][Pt][Cl]", "note": "(stereo not given)", "growth inhibition": "73% (active)"}, {"smiles": "CCC(CC)COC(=O)CI", "growth inhibition": "50% (inactive)"}, {"smiles": "O=C(O)C1CC2c3ccccc3C1([N+](=O)[O-])c1ccccc12", "note": "(stereo not given)", "growth inhibition": "2% (inactive)"}, {"smiles": "COc1cc(C2c3cc4c(cc3OC(N3CCOCC3)C2C)OCO4)cc(OC)c1OC", "note": "(stereo not given)", "growth inhibition": "0% (inactive)"}, {"smiles": "CC([CH2][Hg][Cl])c1ccccc1", "note": "(stereo not given)", "growth inhibition": "99% (active)"}, {"smiles": "OC1C2[C@@H](O)CCCN2C[C@@H](O)[C@H]1O", "note": "(stereo not given in full)", "growth inhibition": "6% (inactive)"}, {"smiles": "CC1=NNC(=O)C1(Br)Br", "growth inhibition": "1% (inactive)"}, {"smiles": "O=[N+]([O-])/C=C/c1cccc(F)c1", "growth inhibition": "18% (inactive)"}]}, {"assay": "NCI Yeast Anticancer Drug Screen. Data for the bub3 strain (AID 167)", "settings": "S. cerevisiae bub3 mutant strain, at 50.0 µM (retest, dose inferred, filed as 5.0), stronger effect = higher value", "experimental": "as §1", "values": [{"smiles": "CN(C)[PH+](N(C)C)N(C)C.CN(C)[PH+](N(C)C)N(C)C.[C-]#[O+].[C-]#[O+].[C-]#[O+].[C-]#[O+].[C-]#[O+].[C-]#[O+].[Co].[Co].[Hg]", "growth inhibition": "13% (inactive)"}, {"smiles": "CC1CC[N-]C(C)C1.CN(C)C=O.[Cl][Pt][Cl]", "note": "(stereo not given)", "growth inhibition": "100% (active)"}, {"smiles": "CCC(CC)COC(=O)CI", "growth inhibition": "86% (active)"}, {"smiles": "O=C(O)C1CC2c3ccccc3C1([N+](=O)[O-])c1ccccc12", "note": "(stereo not given)", "growth inhibition": "6% (inactive)"}, {"smiles": "COc1cc(C2c3cc4c(cc3OC(N3CCOCC3)C2C)OCO4)cc(OC)c1OC", "note": "(stereo not given)", "growth inhibition": "-11% (inactive)"}, {"smiles": "CC([CH2][Hg][Cl])c1ccccc1", "note": "(stereo not given)", "growth inhibition": "99% (active)"}, {"smiles": "OC1C2[C@@H](O)CCCN2C[C@@H](O)[C@H]1O", "note": "(stereo not given in full)", "growth inhibition": "8% (inactive)"}, {"smiles": "CC1=NNC(=O)C1(Br)Br", "growth inhibition": "75% (active)"}, {"smiles": "O=[N+]([O-])/C=C/c1cccc(F)c1", "growth inhibition": "98% (active)"}]}, {"assay": "NCI Yeast Anticancer Drug Screen. Data for the bub3 strain (AID 167)", "settings": "S. cerevisiae bub3 mutant strain, at 50.0 µM, stronger effect = higher value", "experimental": "as §1", "values": [{"smiles": "CN(C)[PH+](N(C)C)N(C)C.CN(C)[PH+](N(C)C)N(C)C.[C-]#[O+].[C-]#[O+].[C-]#[O+].[C-]#[O+].[C-]#[O+].[C-]#[O+].[Co].[Co].[Hg]", "growth inhibition": "99.5% (active)"}, {"smiles": "[Cl][Sn]([Cl])([c]1ccccc1)[c]1ccccc1", "growth inhibition": "48.4% (inactive) and 95.8% (active)"}, {"smiles": "CCNC(=O)C(C)Br", "note": "(stereo not given)", "growth inhibition": "6.5% (inactive)"}, {"smiles": "CC1=CC(=O)C=CC1=Nc1ccc(N(CCCl)CCCl)cc1", "growth inhibition": "-1.45% (inactive)"}, {"smiles": "CC1CC[N-]C(C)C1.CN(C)C=O.[Cl][Pt][Cl]", "note": "(stereo not given)", "growth inhibition": "89.4% (active)"}, {"smiles": "COc1ccc(P2(=S)OC(C)(C)C(C)(C)O2)cc1", "growth inhibition": "-11.4% (inactive)"}, {"smiles": "COc1ccc(/C=C/c2cc(OC)c3c(c2)OCO3)cc1O", "growth inhibition": "1.7% (inactive)"}, {"smiles": "CN1CN(c2ccccc2)C2(CCN(CCc3csc4ccccc34)CC2)C1=O", "growth inhibition": "3.5% (inactive)"}, {"smiles": "O=C(O)C1CC2c3ccccc3C1([N+](=O)[O-])c1ccccc12", "note": "(stereo not given)", "growth inhibition": "3.5% (inactive)"}, {"smiles": "COc1ccc2n[se]nc2c1", "growth inhibition": "51.6% (inactive)"}, {"smiles": "[Cl][Pd]([Cl])([Cl])[Cl].[NH-]CC[NH-].[NH-]CC[NH-].[Pd+2]", "growth inhibition": "26.4% (inactive)"}, {"smiles": "COc1cc(C2c3cc4c(cc3OC(N3CCOCC3)C2C)OCO4)cc(OC)c1OC", "note": "(stereo not given)", "growth inhibition": "13.3% (inactive)"}, {"smiles": "[N-]=[N+]=Nc1nc2ccccc2c(N=[N+]=[N-])c1Cl", "growth inhibition": "5.45% (inactive)"}, {"smiles": "CC([CH2][Hg][Cl])c1ccccc1", "note": "(stereo not given)", "growth inhibition": "99.6% (active)"}, {"smiles": "OC1C2[C@@H](O)CCCN2C[C@@H](O)[C@H]1O", "note": "(stereo not given in full)", "growth inhibition": "4.95% (inactive)"}, {"smiles": "CC1=NNC(=O)C1(Br)Br", "growth inhibition": "43.1% (inactive)"}, {"smiles": "O=C(O)c1ccc(I)cc1.[Ni]", "growth inhibition": "85% (active)"}, {"smiles": "CNC(=S)P(c1ccccc1)c1ccccc1", "growth inhibition": "13.4% (inactive)"}, {"smiles": "CCOP(=O)(OCC)C(C#N)OC(C)(C)C", "note": "(stereo not given)", "growth inhibition": "10.3% (inactive)"}, {"smiles": "CCC12C=CCN3CCC4(c5ccc(OC)cc5N(C)C4C(O)(C(=O)OC)C1OC(C)=O)C32", "note": "(stereo not given) (tested in a mixture with another compound)", "growth inhibition": "-3.15% (inactive) and 0.7% (inactive)"}, {"smiles": "O=[N+]([O-])/C=C/c1cccc(F)c1", "growth inhibition": "99.5% (active)"}, {"smiles": "O=S(=O)(c1ccc(O)cc1)c1ccc(O)cc1", "growth inhibition": "1.85% (inactive) and -8.15% (inactive)"}]}]}
